# Test results as given in PubChem BioAssay (Tox21).
# Results filed as inconclusive are left out. Entries that show only a call come without a potency. The source made the active and inactive calls. Unless noted, calls follow the shape of the dose curve; as a rule, active = well fitted curve in the direction sought with a large enough effect in the repeat runs; inconclusive = weak or mixed curves; inactive = no such curve, though single readings can be large; an effect the other way counts as inactive or inconclusive.
# Tested on: not listed separately
# Experiment: qHTS assay to identify small molecule antagonists of the peroxisome proliferator-activated receptor delta (PPARd) signaling pathway - cell viability counter screen (AID 743213); also: nearly all actives have a fitted effect of over 50% in size; also: potency is read from the fitted curve at half-maximal effect
# Details: PPARd-bla HEK293H viability, CellTiter-Glo luminescence, 17 h; series mostly up to 62 µM
# Summary of the method: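 Same-well viability: cells pre-incubated 5 h, dosed with compound plus 300 nM L165041, kept 17 h at 37 C, FRET substrate 2 h RT, then CellTiter-Glo 30 min RT and luminescence.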
row,SMILES,Potency
1,CC(C(=O)O)c1ccc(C(=O)c2cccs2)cc1 (stereo unspecified),inactive
2,CCOC(=O)c1c(N)sc2c1CCN(Cc1ccccc1)C2,inactive
3,O=C(O)c1cccc(C[C@@H]2COc3ccc(OCc4nc5cc(F)ccc5s4)cc3[C@@H]2O)c1,inactive
4,CCCCCCC(O)CCOC(C)=O (stereo unspecified),inactive
5,CCCCC(CC)COS(=O)(=O)O (stereo unspecified),inactive
6,CCN(CC)c1ccc(C(=C2C=CC(=[N+](CC)CC)C=C2)c2ccc(S(=O)(=O)O)cc2S(=O)(=O)[O-])cc1,27.5 µM (active)
7,Cc1ccc(N(CC2=NCCN2)c2cccc(O)c2)cc1,inactive

# Biological target: Peroxisome proliferator-activated receptor delta (Homo sapiens) (UniProt Q03181)
# Experiment: qHTS assay to identify small molecule antagonists of the peroxisome proliferator-activated receptor delta (PPARd) signaling pathway (AID 743215; active = well fitted inhibition curve with a large enough effect in the signal ratio in the repeat runs, not every such curve was filed as active; the % refers to the signal ratio;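 also: cells stimulated with agonist L165041 at 300 nM final during compound exposure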)
# Details: HEK293H PPARd-UAS-bla, beta-lactamase FRET ratio, antagonist, 17 h; series mostly up to 62 µM
# Summary of the method: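 Read-out is beta-lactamase FRET fluorescence, measured 2 h after substrate addition at room temperature. Beforehand, UAS-bla HEK293H cells carrying the PPARd reporter were exposed to compounds with L165041 at 300 nM final for 17 h at 37 C.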
# Peroxisome proliferator-activated receptor delta (Homo sapiens), sequence (Q03181 whole entry, looked up): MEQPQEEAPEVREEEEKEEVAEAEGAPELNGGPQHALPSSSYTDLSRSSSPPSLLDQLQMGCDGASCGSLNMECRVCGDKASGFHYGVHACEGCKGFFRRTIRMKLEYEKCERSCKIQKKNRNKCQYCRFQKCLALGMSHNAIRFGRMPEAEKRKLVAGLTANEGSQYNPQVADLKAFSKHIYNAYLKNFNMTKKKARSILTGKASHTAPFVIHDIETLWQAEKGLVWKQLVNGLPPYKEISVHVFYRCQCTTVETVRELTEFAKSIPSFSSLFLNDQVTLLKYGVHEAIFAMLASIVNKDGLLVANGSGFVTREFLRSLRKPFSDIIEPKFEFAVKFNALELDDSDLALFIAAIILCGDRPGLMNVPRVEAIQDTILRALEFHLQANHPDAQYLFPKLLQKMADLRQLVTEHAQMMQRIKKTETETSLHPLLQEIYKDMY
row,SMILES,Potency
1,CC(C)(O)CCc1ccccc1,inactive
2,CCN(Cc1cccc(S(=O)(=O)O)c1)c1ccc(C(=C2C=CC(=[N+](CC)Cc3cccc(S(=O)(=O)O)c3)C=C2)c2ccccc2S(=O)(=O)[O-])cc1,inactive
3,CCO[Si](C)(CCCOCC1CO1)OCC (stereo unspecified),inactive
4,CCCCCc1ccco1,inactive
5,CCCCCCCCCCCCCC(=O)OCC(O)CO (stereo unspecified),inactive
6,CCN(CC)CCOc1ccccc1C(=O)CCc1ccccc1,inactive
7,O=C(/C=C/c1ccc([N+](=O)[O-])cc1)c1ccccc1,inactive
8,COc1cc(NCc2ccc3nc(N)nc(N)c3c2C)cc(OC)c1OC,inactive
9,CCN(Cc1cccc(S(=O)(=O)O)c1)c1ccc(C(=C2C=CC(=[N+](CC)Cc3cccc(S(=O)(=O)O)c3)C=C2)c2ccc(O)cc2S(=O)(=O)[O-])cc1,inactive
10,CCCCCCC(O)CCOC(C)=O (stereo unspecified),inactive
11,CCCCC(CC)COS(=O)(=O)O (stereo unspecified),inactive
12,CCN(CC)c1ccc(C(=C2C=CC(=[N+](CC)CC)C=C2)c2ccc(S(=O)(=O)O)cc2S(=O)(=O)[O-])cc1,inactive

# Biological target: Bile acid receptor (Homo sapiens) (UniProt Q96RI1)
# Experiment: qHTS assay to identify small molecule antagonists of the farnesoid-X-receptor (FXR) signaling pathway (AID 743217; active = well fitted inhibition curve with a large enough effect in the signal ratio in the repeat runs, not every such curve was filed as active; the % refers to the signal ratio)
# Details: HEK293T FXR-UAS-bla, beta-lactamase ratio, CDCA-stimulated, 16 h; series mostly up to 62.6 µM
# Summary of the method: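 HEK 293T FXR-UAS-bla, 5000 cells/well; compound + CDCA 50 uM final; 16 h, 37 °C; B/G FRET substrate 2 h RT; fluorescence.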
# Bile acid receptor (Homo sapiens), sequence (Q96RI1 whole entry, looked up): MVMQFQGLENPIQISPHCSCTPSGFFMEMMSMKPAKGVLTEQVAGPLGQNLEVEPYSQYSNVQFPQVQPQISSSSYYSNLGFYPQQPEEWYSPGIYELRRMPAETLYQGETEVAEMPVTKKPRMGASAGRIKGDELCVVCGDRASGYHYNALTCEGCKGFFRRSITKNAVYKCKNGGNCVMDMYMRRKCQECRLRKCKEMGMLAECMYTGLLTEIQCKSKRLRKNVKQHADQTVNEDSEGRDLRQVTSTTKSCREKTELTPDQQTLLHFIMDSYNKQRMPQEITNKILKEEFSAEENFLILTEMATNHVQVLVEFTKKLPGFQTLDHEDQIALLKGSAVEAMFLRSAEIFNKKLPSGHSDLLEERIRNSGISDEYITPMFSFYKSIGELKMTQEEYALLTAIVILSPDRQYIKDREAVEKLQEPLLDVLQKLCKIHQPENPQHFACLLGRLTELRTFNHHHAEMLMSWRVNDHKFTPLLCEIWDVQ
row,SMILES,outcome
1,CC(C)(O)CCc1ccccc1,inactive
2,COc1cc(NS(=O)(=O)c2ccc(N)cc2)nc(C)n1,inactive
3,CCN(Cc1cccc(S(=O)(=O)O)c1)c1ccc(C(=C2C=CC(=[N+](CC)Cc3cccc(S(=O)(=O)O)c3)C=C2)c2ccccc2S(=O)(=O)[O-])cc1,inactive
4,CCCCCCCCCCCCCC(=O)OCC(O)CO (stereo unspecified),inactive
5,c1ccc2sc(SSc3nc4ccccc4s3)nc2c1,inactive
6,CCN(CC)CCOc1ccccc1C(=O)CCc1ccccc1,inactive
7,Cc1c(C2(c3cc(Br)c(O)c(Br)c3C)OS(=O)(=O)c3ccccc32)cc(Br)c(O)c1Br,inactive
8,CCN(Cc1cccc(S(=O)(=O)O)c1)c1ccc(C(=C2C=CC(=[N+](CC)Cc3cccc(S(=O)(=O)O)c3)C=C2)c2ccc(O)cc2S(=O)(=O)[O-])cc1,inactive
9,CCCCCCC(O)CCOC(C)=O (stereo unspecified),inactive
10,CCCCC(CC)COS(=O)(=O)O (stereo unspecified),inactive

# Tested on: not listed separately
# Experiment: qHTS assay to identify small molecule agonists of the farnesoid-X-receptor (FXR) signaling pathway - cell viability counter screen (AID 743218); also: nearly all actives have a fitted effect of over 45% in size; also: potency is read from the fitted curve at half-maximal effect
# Details: FXR-bla HEK293T viability, CellTiter-Glo luminescence, 16 h; series mostly up to 62.6 µM
# Summary of the method: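 HEK 293T FXR-bla cells; 5 h pre-incubation, 16 h compound exposure at 37 C; LiveBLAzer substrate 2 h RT, then CellTiter-Glo 30 min RT, luminescence.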
row,SMILES,Potency
1,CC(C)C1CCC(C(=O)N[C@H](Cc2ccccc2)C(=O)O)CC1 (stereo partly specified),inactive
2,CCOc1ncc(F)c(=O)[nH]1,inactive
3,C[C@@H]1[C@H](O)[C@@H](C)/C=C/C=C\C=C\C=C\C=C\C=C\C=C\[C@H](O[C@@H]2O[C@H](C)[C@@H](O)[C@H](N)[C@@H]2O)C[C@@H]2O[C@](O)(C[C@@H](O)C[C@@H](O)[C@H](O)CC[C@@H](O)C[C@@H](O)CC(=O)O[C@H]1C)C[C@H](O)[C@H]2C(=O)O (stereo in doubt),inactive
4,CC(C)(O)CCc1ccccc1,inactive
5,COc1cc(NS(=O)(=O)c2ccc(N)cc2)nc(C)n1,inactive
6,SCCc1cnccn1,inactive
7,CCN(Cc1cccc(S(=O)(=O)O)c1)c1ccc(C(=C2C=CC(=[N+](CC)Cc3cccc(S(=O)(=O)O)c3)C=C2)c2ccccc2S(=O)(=O)[O-])cc1,inactive
8,COc1ccc(-c2cc(=S)ss2)cc1,inactive
9,CCO[Si](C)(CCCOCC1CO1)OCC (stereo unspecified),inactive
10,O=C1c2ccccc2C(=O)c2c(O)ccc(O)c21,inactive
11,CCCCCCCCCCCC(=O)OCC(O)CO (stereo unspecified),inactive
12,CCCCCc1ccco1,inactive
13,CS(=O)(=O)c1ccc([C@@H](C[C@H]2CCC(=O)C2)C(=O)Nc2cnccn2)cc1Cl,inactive
14,CCCCCCCCCCCCCCN(C)C,inactive
15,CCCCCCCCCCCCCC(=O)OCC(O)CO (stereo unspecified),inactive
16,COc1ccc(-n2nc(C(F)F)cc2-c2ccc(S(C)=O)cc2)cc1 (stereo unspecified),inactive

row,SMILES,Potency
1,CC[C@H]1OC(=O)[C@H](C)[C@@H](O[C@H]2C[C@@](C)(OC)[C@@H](O)[C@H](C)O2)[C@H](C)[C@@H](O[C@@H]2O[C@H](C)C[C@H](N(C)C)[C@H]2O)[C@](C)(O)C[C@@H](C)C(=O)[C@H](C)[C@@H](O)[C@]1(C)O,inactive
2,c1ccc2sc(SSc3nc4ccccc4s3)nc2c1,inactive
3,CC(=O)OCC(=O)[C@@]1(OC(C)=O)[C@@H](C)C[C@H]2[C@@H]3C[C@H](F)C4=CC(=O)C=C[C@]4(C)[C@@]3(F)[C@@H](O)C[C@@]21C,inactive
4,CCN(CC)CCOc1ccccc1C(=O)CCc1ccccc1,11.9 µM (active)
5,O=C(/C=C/c1ccc([N+](=O)[O-])cc1)c1ccccc1,inactive
6,O=S(=O)(O)CO,inactive
7,Cc1c(C2(c3cc(Br)c(O)c(Br)c3C)OS(=O)(=O)c3ccccc32)cc(Br)c(O)c1Br,16.9 µM (active)
8,CC(C(=O)O)c1ccc(C(=O)c2cccs2)cc1 (stereo unspecified),inactive
9,CCOC(=O)c1c(N)sc2c1CCN(Cc1ccccc1)C2,inactive
10,O=C(O)c1cccc(C[C@@H]2COc3ccc(OCc4nc5cc(F)ccc5s4)cc3[C@@H]2O)c1,inactive
11,CCCCCCC(O)CCOC(C)=O (stereo unspecified),inactive
12,Nc1nc(-c2ccc([N+](=O)[O-])cc2)cs1,inactive
13,CCCCC(CC)COS(=O)(=O)O (stereo unspecified),inactive
14,Cc1ccc(N(CC2=NCCN2)c2cccc(O)c2)cc1,inactive
15,O=[N+]([O-])C1(Br)COCOC1,inactive
16,CC(C)(C)NCC(O)COc1cccc2c1C[C@H](O)[C@H](O)C2 (stereo partly specified),inactive
